SKN-1 block: suppressors of acrylamide-induced Pgst-4::GFP reporter in worms, primary screen, SKN-1 inhibitor project, whole organism, uHTS, GFP/RFP fluorescence ratio, strain VP596. C. elegans VP596 Pgst-4::GFP/RFP ratio, 24 h. inhibition, % at 21.8 µM. hit rate 0.49% among 360,000. AID 624304, 2012;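 active = interference check ratio from 0.5 to 1.5 plus GFP to RFP signal ratio inhibition reaching or exceeding a fixed threshold, cut at about 30% in these data, passing the limit was not always enough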
NR3A LBD binder: binders of NR3A ligand-binding domain, primary screen, biophysical, differential scanning fluorimetry, uHTS. Tm shift relative to glycine control, % at 25 µM. hit rate 2.5% among 340,000. NR3A LBD differential scanning fluorimetry, Tm shift; 0% = protein alone, 100% = glycine-bound protein. Glutamate receptor ionotropic, NMDA 3A (GRIN3A) ligand-binding domain;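 active = melting temperature shift of at least 10% of the positive control shift, at one fixed dose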
esBAF inh: Bmi1 luciferase reporter increase in mESCs, primary screen, esBAF inhibitor project, mouse ES cells, Bmi1 luciferase knock-in, single point; 24 h; 100% = twice the neutral-well signal; reporter increase, % at 12.5 µM; hit rate 2% among 350,000; AID 602393, 2012; in the data active = activation above about 40%; inconclusive = no clear call, values can overlap the other calls;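 note: 0% = median of the plate's neutral control wells and 100% = double that signal; a rise in the Bmi1 reporter signal indicates esBAF inhibition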
NadD block: inhibitors of S. aureus NadD, primary screen, biochemical, colorimetric, uHTS. Nicotinate-nucleotide adenylyltransferase NadD (Staphylococcus aureus N315). purified NadD enzyme, colorimetric absorbance read-out. inhibition, % at 20 µM. hit rate 0.78% among 360,000. AID 602399, 2012; in the data active = inhibition above about 26%
SMARCA2 act: SMARCA2 (BRM) function activators, primary screen, cell-based, luminescence, high throughput. activation, % at 9.1 µM. hit rate 1% among 370,000. MG213 cells, MMTV-luciferase reporter, dexamethasone, overnight; in the data active = activation above about 7.8%;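 note: 0% = vehicle wells and 100% = reference activator wells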
Vif inh: HIV Vif self-association inhibitors, primary screen, imaging, HEK293T, single point; HEK293T cells, Vif self-association by quenched fluorescence, 24 h; hit rate 0.35% among 340,000; AID 602346, 2012; inhibition, % at 7.49 µM; in the data active = inhibition above about 50%, passing the limit was not always enough; inconclusive = no clear call, values can overlap the other calls; inactive = below about 31%
The depositor's hits bear a star; ? = inconclusive; . = no result given. This is a sample that favours compounds with a hit; in the whole collection about 5.2% have one here.

SMILES	SKN-1 block	NR3A LBD binder	esBAF inh	NadD block	SMARCA2 act	Vif inh
O=C(Nc1ccc(-c2csc(Nc3ccc(Cl)cc3)n2)cc1)c1cccc(C(F)(F)F)c1	.	34*	.	.	-2	.
C[C@@H]1CN([C@H](C)CO)C(=O)c2cc(NC(=O)CCCN(C)C)ccc2O[C@@H](C)CCCCO[C@H]1CN(C)Cc1ccncc1	.	.	-3	.	.	.
O=C(CN1c2ccccc2Sc2ccccc21)N/N=C/c1ccccc1	27	5	-4	13	0	4
CN1CCN(c2ccc(-c3cc(NC=O)c4ncc(-c5ccc(F)c(Cl)c5)n4c3)cc2)CC1	-9	.	11	19	2	0
Cc1ccc(/C=N/NC(=O)c2c[nH]c3ccccc23)o1	0	17*	21	-2	.	-15
C[C@@H]1CN([C@H](C)CO)S(=O)(=O)c2ccc(-c3ccccc3)cc2O[C@@H]1CN(C)S(C)(=O)=O	.	.	-4	.	.	.
Cc1cccc(-n2ncc3c(NCc4cccs4)ncnc32)c1	8	-9	56*	-5	3	.
CO[C@H]1CN(C)C(=O)c2cc(NC(=O)c3ccc4c(c3)OCO4)ccc2OC[C@H](C)N(CC2CC2)C[C@H]1C	.	.	3	.	.	.
COc1ccc(OC)c(-n2nnnc2SCC(=O)NCc2ccc3c(c2)OCO3)c1	2	11*	3	1	0	-2
O=C(Nc1cccc(Cl)c1)Nc1cc(S(=O)(=O)N2CCCCC2)ccc1Cl	-3	11*	.	3	-7	-45
Cc1c(-c2cccc(Cl)c2)nc2ccccc2c1C(=O)OCC(=O)Nc1ccc2c(c1)OCO2	0	21*	.	22	0	-12
O=C(NCCO)c1cccc(-c2ccc3nncn3c2)c1	48*	.	4	2	-7	-3
COc1cccc(NC(=O)N[C@H]2CC[C@H](CC(=O)NCc3ccccn3)O[C@H]2CO)c1	.	.	-4	.	.	.
Cc1noc(C)c1-c1ccc(C(=O)Nc2cccc(C(F)(F)F)c2)c2occc12	10	.	53*	0	-1	-11
CSc1ncc(Cl)c(C(=O)Nc2ccc(S(=O)(=O)Nc3nccc(C)n3)cc2)n1	5	13*	-2	-5	2	-6
COc1ccc(N2C(=O)/C(=C/c3cccnc3)NC2=S)cc1	6	1	.	-3	-3	4
C[C@@H]1CN([C@H](C)CO)C(=O)c2cccc(NC(=O)Nc3ccc(C(F)(F)F)cc3)c2O[C@@H]1CN(C)S(=O)(=O)c1ccccc1	.	.	25	.	.	.
COc1ccc(-c2ccc3c(c2)O[C@@H](CN(C)Cc2ccccc2C(=O)O)[C@H](C)CN([C@@H](C)CO)S3(=O)=O)cc1	.	.	2	.	.	.
COc1cc(OC)cc(C(=O)NC(C(=O)Nc2ccc3c(c2)OCO3)C(C)C)c1 (stereo unspecified)	6	3	-2	4	7	125*
COc1ccc(NC(=O)CCn2c(=S)[nH]c3ccccc3c2=O)cc1Cl	-2	.	-7	7	0	57*
O=C(C[C@@H]1C[C@H]2c3cc(NC(=O)CC4CC4)ccc3O[C@H]2[C@H](CO)O1)NCc1cccc(F)c1	.	.	3	.	.	.
COc1ccc(C(C#N)=Cc2ccc(N(C)CCC#N)cc2)cc1	8	.	77*	3	-1	-11
O=C(/C=C/c1ccccc1)Nc1ccc(NC(=O)c2cccs2)cc1	9	29*	0	6	-4	1
O=C(NCC[C@H]1CC[C@H](NS(=O)(=O)c2ccccc2)[C@@H](CO)O1)c1cc(Cl)cc(Cl)c1	.	.	0	.	.	.
O=C(COc1ccc2ccccc2c1)Nc1cccc(C(=O)Nc2ccccc2C(=O)O)c1	0	12*	.	8	2	-1
SMILES	SKN-1 block	NR3A LBD binder	esBAF inh	NadD block	SMARCA2 act	Vif inh
C/C(=N\Nc1cccc2cccnc12)c1ccc[nH]1	19	-6	47*	3	7	-1
COc1ccc(NC(=O)N(C)C[C@H]2Oc3c(NC(=O)c4nc5ccccc5s4)cccc3C(=O)N([C@H](C)CO)C[C@@H]2C)cc1	.	.	0	.	.	.
CC(=O)c1cccc(NC(=O)CSc2nc3ccccc3c(=O)n2CCCN2CCOCC2)c1	-11	2	1	-7	-2	14
CO[C@H]1CN(C)C(=O)c2ccc(NS(C)(=O)=O)cc2OC[C@H](C)N(C(=O)C2CCOCC2)C[C@@H]1C	.	.	-1	.	.	.
C[C@H](CO)N1C[C@H](C)[C@@H](CN(C)Cc2ccc(C(=O)O)cc2)OCCCC[C@H](C)Oc2ccc(NS(=O)(=O)c3cccs3)cc2C1=O	.	.	3	.	.	.
O=C(CSc1ccccn1)c1ccc2c(c1)OCO2	7	1	51*	5	4	-10
O=C(C[C@H]1C[C@H]2c3cc(NC(=O)C4CCC4)ccc3O[C@H]2[C@@H](CO)O1)NCc1cc(F)ccc1F	.	.	1	.	.	.
CC1CC(=O)N(CC(=O)NC2CCCCC2)c2ccccc2S1 (stereo unspecified)	-14	-1	1	1	1	-7
O=C(c1cccc(COc2cccc3ccccc23)c1)N1CCCC1	-2	6	74*	-1	1	-3
Cc1ccnc(SCCn2c(N3CCOCC3)nc3c2c(=O)[nH]c(=O)n3C)n1	-13	-3	-3	0	1	2
COc1ccc(NC(C)=O)cc1S(=O)(=O)Nc1ccccc1C(=O)NCCc1ccccc1	-6	-1	55*	-6	6	1
Nc1[nH]n2c(=O)cc(-c3ccccc3)nc2c1N=Nc1ccccc1	3	16*	14	31*	0	-2
Cc1ccc(NC(=S)Nc2ccc(Cl)c(Cl)c2)c(OC(F)F)c1	16	15*	.	0	1	-9
Cc1ccc(S(=O)(=O)NCCC(=O)Nc2ccncc2)cc1C	5	0	-10	-3	-1	-10
C[C@H]1CN([C@@H](C)CO)C(=O)c2cc(NS(=O)(=O)c3ccc(Cl)cc3)ccc2O[C@@H]1CN(C)Cc1ccc2c(c1)OCO2	.	.	-4	.	.	.
N#C/C(=C\c1ccc(O)c(O)c1)C(=O)Nc1cccc2ncccc12	0	-2	.	86*	1	0
N#C/C(=C\c1ccc2c(c1)OCO2)C(N)=S	14	-5	.	3	2	-7
CCc1ccc(NC(=O)c2cc(C)on2)cc1	-14	1	10	-13	3	0
Cc1cccc(NC(=O)c2ccc(NS(=O)(=O)c3cccc4cccnc34)cc2)c1	1	30*	11	5	-3	-4
CCN1C(=O)NC(c2ccccc2)C1=O (stereo unspecified)	1	-1	-5	2	-5	81*
Nc1ccc2nc(-c3ccc(Cl)cc3)[nH]c2c1	7	1	12	11	3	5
CCCNC(=O)Nc1ccc2c(c1)C(=O)N(C)C[C@@H](OC)[C@H](C)CN(C(=O)C1CCCC1)[C@H](C)CO2	.	.	-2	.	.	.
O=C(O)C[C@H]1C[C@H]2c3cc(NC(=O)Nc4ccccc4F)ccc3O[C@H]2[C@@H](CO)O1	.	.	0	.	.	.

Source: PubChem BioAssay (several laboratories)
